This assay addresses Runt-related transcription factor 1 (Homo sapiens) + Core-binding factor subunit beta (Homo sapiens) (UniProt Q01196+Q13951). Put plainly: disruptors of Runt domain/CBFb-SMMHC interaction – biochemical, FRET, Cerulean-Runt, Venus-CBFb-SMMHC, uHTS, primary screen (AID 1434).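 Note: 0% = DMSO wells and 100% = wells with excess untagged CBFb-SMMHC; inhibitors lower the FRET ratio by blocking Runt binding to CBFb-SMMHC.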 As to conditions: Cerulean-Runt/Venus-CBFb-SMMHC FRET ratio 530/480, 1 h, at 20 µM, stronger effect = higher value.

Among all 220,000 compounds or so, about 1,600 (0.73%) were called active.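 Rule for the calls: active = mean inhibition across duplicate retests at 20 µM reaching about 50% (limit read from the data); inactive = the rest, inconclusive results apart.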 Shown is part of a subset that was picked to be rich in actives.

Sequence of Runt-related transcription factor 1 (Homo sapiens) + Core-binding factor subunit beta (Homo sapiens) (Q01196 whole entry, looked up, the tested form may be a part): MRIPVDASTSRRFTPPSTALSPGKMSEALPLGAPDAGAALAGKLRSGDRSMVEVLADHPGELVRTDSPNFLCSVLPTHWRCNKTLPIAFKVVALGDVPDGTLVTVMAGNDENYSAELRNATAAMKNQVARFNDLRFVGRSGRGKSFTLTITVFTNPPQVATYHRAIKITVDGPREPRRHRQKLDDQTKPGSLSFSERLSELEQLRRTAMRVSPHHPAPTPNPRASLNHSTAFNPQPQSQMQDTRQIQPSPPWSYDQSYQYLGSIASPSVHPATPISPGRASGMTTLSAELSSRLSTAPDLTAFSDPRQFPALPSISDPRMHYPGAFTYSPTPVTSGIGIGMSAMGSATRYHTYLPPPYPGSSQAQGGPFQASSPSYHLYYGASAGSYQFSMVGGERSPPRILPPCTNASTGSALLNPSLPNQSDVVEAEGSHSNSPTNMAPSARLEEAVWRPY
Sequence of Runt-related transcription factor 1 (Homo sapiens) + Core-binding factor subunit beta (Homo sapiens) (Q13951 whole entry, looked up, the tested form may be a part): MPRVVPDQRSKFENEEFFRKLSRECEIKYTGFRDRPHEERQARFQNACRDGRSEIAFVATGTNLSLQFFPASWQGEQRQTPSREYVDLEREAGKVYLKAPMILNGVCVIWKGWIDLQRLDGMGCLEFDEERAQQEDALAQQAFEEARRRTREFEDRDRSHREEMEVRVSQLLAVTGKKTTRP

For the compound `COc1ccc2oc(=O)c(C(=O)O)cc2c1`, the inhibition was 1.6% (inactive).

On to `N#CC1=C(N)Oc2cc(O)ccc2C1C1CCCCC1` (stereo not drawn), for which the inhibition is 120% (active). For the same compound, the inhibition (retest duplicate average) was 132%.

Regarding `Cc1ccccc1NC(=O)c1nn(-c2ccc(F)c(F)c2)ccc1=O`, the inhibition was 3.1% (inactive).

Regarding `Nc1c(C(=O)c2cccs2)sc2nsc(SCCN3CCCCC3)c12`, the inhibition is -179% (inactive).

As for `CSc1nc(N)c(C#N)c(-c2ccccc2Cl)c1C#N`, the inhibition is 2% (inactive).

With `O=C(CCc1n[nH]c(=O)[nH]c1=O)N/N=C/c1ccc(Br)o1`, the inhibition was -0.8% (inactive).

Consider `Cc1cc(C)c2nc(N3CCCC3)c(C#N)cc2c1`, for which the inhibition was 65% (active). Also, the inhibition (retest duplicate average) was 86.1%.

Take `O=c1[nH]c(=S)[nH]c2[nH]c(=S)[nH]c12`: the inhibition is 45.1% (inactive).

`CS(=O)(=O)N(CC(O)Cn1c2ccccc2c2ccccc21)c1cccc2ccccc12` (stereo not drawn): the inhibition was 1.2% (inactive).

As to `Cc1ccc(Cl)cc1NC(=O)c1ccccn1`, the inhibition was -0.3% (inactive).

Regarding `COC(=O)Cc1c(C)c2ccc(OCC(=O)NCc3ccc4c(c3)OCO4)cc2oc1=O`, the inhibition was -5.4% (inactive).

Regarding `CCN(CC)c1nc(-c2ccccc2)cc(C(F)(F)F)c1C#N`, the inhibition was 130% (active). Also, under “retest duplicate average”, the inhibition was 57.3%.

Turning to `COc1ccccc1-c1c(C#N)c(N)nc2c1CCC2`, the inhibition is 61.7% (active). Moreover, where the note is “retest duplicate average”, the inhibition amounted to 60.2%.

For `O=C(CCCO)N/N=C/c1cc(Br)ccc1O`, the inhibition was 14.5% (inactive).

On to `CC/C(=N\NC(=O)c1ccccc1Cl)c1ccc(Br)s1`, for which the inhibition is -0.6% (inactive).

Regarding `O=C(Nc1ccc2ccccc2c1)/C(=C\c1ccc2c(c1)OCO2)NC(=O)c1ccco1`, the inhibition is -21.7% (inactive).

On to `Cc1cc(=O)[nH]c2nnnn12`, for which the inhibition is -4.2% (inactive).

`Cc1ccc(C(=O)NCC(=O)OCC(=O)Nc2cccc(S(=O)(=O)N3CCCC3)c2)cc1C`: the inhibition was 0.1% (inactive).

As to `CC(C)(C)OC(=O)c1c(N)n(CCCN2CCCC2=O)c2nc3ccccc3nc12`, the inhibition was 124% (active). Besides, the inhibition (retest duplicate average) worked out at 142%.

`CC(C)c1ccc(Nc2ncccc2C#N)cc1`: the inhibition is 2.1% (inactive).

Consider `CCN(CC)CCC(c1cc(OC)c(OC)c(OC)c1)c1c(OC)cc(OC)c2c(-c3ccccc3)cc(=O)oc12` (stereo not drawn), for which the inhibition was 1.1% (inactive).

For `Cc1ccc2nc(NCCCNC(=O)c3cnccn3)c(C#N)cc2c1`, the inhibition was 32% (inactive).

As for `O=C(Oc1c(-c2ccco2)oc2ccccc2c1=O)c1cccnc1`, the inhibition is 92.5% (active). Moreover, for the setting “retest duplicate average”, the inhibition was 70.6%.

Consider `CSc1sc(C)cc1C1C(C#N)=C(N)N(c2cccnc2)C2=C1C(=O)CCC2` (stereo not drawn), for which the inhibition is 76.1% (active). In addition, the inhibition (retest duplicate average) came to 73.7%.

In the case of `COCCC(=O)Nc1ccc2c(c1)CN(C(=O)CCOC)CC2`, the inhibition was -1% (inactive).

As to `CCOC(=O)c1c(C)c(C(=O)NCCc2ccc(S(N)(=O)=O)cc2)c(C)n1CC`, the inhibition is -1.6% (inactive).

On to `CSCCC(Nc1ccc(S(=O)(=O)N2CCOCC2)cc1[N+](=O)[O-])C(=O)OCC(=O)N(C(C)C)C(C)C` (stereo not drawn), for which the inhibition is -4.8% (inactive).

On to `CCc1ccc(NC(=O)CSc2nc3ccccc3c(=O)n2CCN2CCOCC2)cc1`, for which the inhibition was -3.7% (inactive).

`CCC(C)(C)n1nnnc1C(c1cccs1)N1CCN(Cc2ccccc2)CC1` (stereo not drawn): the inhibition is 3.1% (inactive).

For `CC(C)N1C(=S)SC(C)(C)C1n1oc(=O)n(-c2ccc(Cl)c(Cl)c2)c1=O` (stereo not drawn), the inhibition is 4.2% (inactive).

Consider `CCOc1ccc2cc(C#N)c(SCC(=O)OC)nc2c1`, for which the inhibition was -89.9% (inactive).

In the case of `N#CCc1ccc(OC(=O)c2cccnc2)cc1`, the inhibition is 3% (inactive).

Consider `O=C(Cn1c(-c2ccccn2)nc2ccccc21)NCCN1CCOCC1`, for which the inhibition was -0.1% (inactive).

Take `O=[N+]([O-])c1cccc(-c2nnc3c4ccccc4c4ccccc4n23)c1`: the inhibition is 2.3% (inactive).

Consider `CCCN(CC(=O)Nc1ccc(OC)c(OC)c1)CC(=O)Nc1ccc(F)c(F)c1F`, for which the inhibition was -1.9% (inactive).

Take `Cc1cccn2c(=O)c3cc(C#N)c(=O)n(CCCN4CCOCC4)c3nc12`: the inhibition was 61.6% (active). In addition, the inhibition (retest duplicate average) amounted to 71.6%.

For the compound `COc1ccc2nc(N3CCCC(O)C3)c(C#N)cc2c1` (stereo not drawn), the inhibition is 65% (active). In addition, the inhibition (retest duplicate average) is 72.9%.

For the compound `Cc1cc(NC(C)C)n2c(nc3ccccc32)c1C#N`, the inhibition is 31% (inactive).

As for `O=C(c1ccc(C(F)(F)F)cc1)C1CCCN(C(=O)c2csnn2)C1` (stereo not drawn), the inhibition is 5.6% (inactive).

On to `COc1cccc2sc(NNC(=O)c3nc4ccccc4s3)nc12`, for which the inhibition is 3.6% (inactive).

For the compound `COc1ccc(OCCNS(=O)(=O)Cc2ccccc2)cc1`, the inhibition is 2.9% (inactive).

Turning to `Cc1cc(C)c(C#N)c(N2CCC(C(N)=O)CC2)n1`, the inhibition is 3% (inactive).

For the compound `CC(OC(=O)c1ccc(NS(=O)(=O)c2ccc3[nH]c(=O)[nH]c3c2)cc1)C(=O)Nc1cccc(Cl)c1Cl` (stereo not drawn), the inhibition is -5.6% (inactive).

For `COc1cccc(C(=O)c2cc3ccc(O)cc3oc2=O)c1`, the inhibition is 165% (active). In addition, the inhibition (retest duplicate average) was 194%.

For `O=C(CN1CCN(S(=O)(=O)/C=C/c2ccccc2)CC1)Nc1ccc(N2CCOCC2)cc1`, the inhibition was 1.4% (inactive).

`CCC(C)(C)n1nnnc1CN1CCN(c2nc3ccc(C)cc3cc2C#N)CC1`: the inhibition is 54% (active). Further, the inhibition (retest duplicate average) came out at 79.1%.

In the case of `CCn1c(=N)c(S(=O)(=O)c2ccc(F)cc2)cc2c(=O)n3ccccc3nc21`, the inhibition was -20.7% (inactive).

As for `CN(C)CCCn1c(N)c(C#N)c2nc(C#N)c(C#N)nc21`, the inhibition was 78.7% (active). In addition, the inhibition (retest duplicate average) turned out to be 69.9%.

Take `CC(C)N(Cc1ccccc1)C(=O)COC(=O)c1cnccn1`: the inhibition was -2.4% (inactive).

Turning to `CN1CCN(S(=O)(=O)c2cccc(C(=O)O)c2)CC1`, the inhibition was -1.8% (inactive).

As for `Nc1[nH][nH]c(=O)c1N=Nc1ccc2c(c1)OCO2`, the inhibition is -0.1% (inactive).

As for `COc1cc(/C=N/NC(=S)Nc2cccnc2)cc(OC)c1O`, the inhibition was 3% (inactive).

With `c1csc(-c2cn3c(n2)SCC3)c1`, the inhibition was -6.8% (inactive).

Consider `COc1ccc2c(CN3CCN(S(=O)(=O)c4cccs4)CC3)cc(=O)oc2c1`, for which the inhibition is 12.6% (inactive).

In the case of `Cn1nnc(NC(=S)NC(=O)c2ccccc2)n1`, the inhibition is -0.2% (inactive).

As for `Cc1cc(C)nc(SCc2cn3c(C)cc(C)nc3n2)n1`, the inhibition was -4% (inactive).

For `O=C1CC2(CC(c3ccc(Cl)cc3)=NO2)C(=O)N1c1ccccc1` (stereo not drawn), the inhibition was 2.6% (inactive).

On to `NS(=O)(=O)c1ccc(NC2=CC(c3ccc(F)cc3)N(c3ccc(S(N)(=O)=O)cc3)C2=O)cc1` (stereo not drawn), for which the inhibition is -4.3% (inactive).

Consider `CCCc1cc(=O)oc2c(C)c(O)c(CN3CCCCC3)cc12`, for which the inhibition was 70.4% (active). Further, the inhibition (retest duplicate average) was found to be 121%.

In the case of `Nc1cccc(-c2cc(-c3ccccc3)nc(-c3cccc(N)c3)n2)c1`, the inhibition is 1.4% (inactive).

In the case of `CN1CCNC(=O)C1CC(=O)N1CC=C(c2ccc(F)cc2)CC1` (stereo not drawn), the inhibition is -7.4% (inactive).

As for `CC(C)Cn1c(N)c(C(=O)NCc2cccs2)c2nc3ccccc3nc21`, the inhibition was 72.8% (active). Besides, the inhibition (retest duplicate average) was determined as 89.8%.

On to `Cc1cc2oc(=O)cc(CN3CCN(S(=O)(=O)c4cccs4)CC3)c2cc1C(C)C`, for which the inhibition is -6.5% (inactive).

Regarding `CCc1ccc(C2C(C#N)=C(N)N(N(C)C)C3=C2C(=O)CCC3)s1` (stereo not drawn), the inhibition is -11.9% (inactive).

For orientation: inhibition means the change of the read-out against control, counted positive when it falls.

These data come from PubChem BioAssay AID1434 (Sanford-Burnham Center for Chemical Genomics, 2008).
